PubChem BioAssay AID1159580 (chemical genetic matrix, 2015)
Where “and” joins values, the source holds several entries; their conditions need not be identical. Identical values can stand only once. Out of some 5,500 compounds screened, about 2,000 (36%) were called active. About 18% were inconclusive and are not listed. Cut-off read from the data, not from the text of the source: active = normalized growth mostly below about 0.91 (no sharp cut-off); inconclusive = no clear call, values can overlap the other calls; inactive = mostly above about 0.92. Some of the results follow.

Assay: chemical genetic growth profiling, strain panel (AID 1159580);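 note: tested at 20 µM; growth read once vehicle control cultures reached saturation at 30 °C; 1 = growth at the plate median or of vehicle wells; lower values mean less growth of the strain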
Conditions: S. cerevisiae deletion strains, growth OD

Measured: normalized growth

COc1cc(/C=C/C(=O)O)cc(OC)c1OC
inactive: locus YAL021C, strain ccr4, hits give low values 0.979 | locus YAL026C, strain drs2, hits give low values 0.999 | locus YAL030W, strain snc1, hits give low values 0.988 | locus YBL061C, strain skt5, hits give low values 0.993 | locus YBR009C, strain hhf1, hits give low values 1.02 | locus YBR021W, strain FUR4, hits give low values 0.998 | locus YBR023C, strain chs3, hits give low values 0.993 | locus YBR171W, strain sec66, hits give low values 1 | locus YBR229C, strain ROT2, hits give low values 1.01 | locus YBR231C, strain swc5, hits give low values 0.941 | locus YBR279W, strain paf1, hits give low values 0.973 | locus YCL011C, strain gbp2, hits give low values 0.99 | locus YCL016C, strain dcc1, hits give low values 0.994 | locus YCL029C, strain bik1, hits give low values 1.01 | locus YCL061C, strain MRC1, hits give low values 1 | locus YCL069W, strain vba3, hits give low values 0.992 | locus YCR088W, strain abp1, hits give low values 0.989 | locus YDL005C, strain med2, hits give low values 0.979 | locus YDL035C, strain GPR1, hits give low values 1.01 | locus YDL040C, strain nat1, hits give low values 0.99 | locus YDL074C, strain BRE1, hits give low values 1.02 | locus YDL101C, strain DUN1, hits give low values 1.01 | locus YDL134C, strain PPH21, hits give low values 1.02 | locus YDL185W, strain tfp1, hits give low values 1.01 | locus YDL192W, strain arf1, hits give low values 1.01 | locus YDR001C, strain nth1, hits give low values 0.985 | locus YDR069C, strain doa4, hits give low values 0.991 | locus YDR101C, strain arx1, hits give low values 1.01 | locus YDR137W, strain rgp1, hits give low values 1 | locus YDR159W, strain sac3, hits give low values 0.986 | locus YDR162C, strain NBP2, hits give low values 1.03 | locus YDR195W, strain ref2 0.99 | locus YDR297W, strain sur2, hits give low values 1 | locus YDR318W, strain mcm21, hits give low values 1.01 | locus YDR334W, strain swr1, hits give low values 0.987 | locus YDR335W, strain msn5, hits give low values 0.987 | locus YDR388W, hits give low values 1.01 | locus YDR392W, strain spt3, hits give low values 0.946 | locus YDR502C, strain sam2, hits give low values 0.991 | locus YEL003W, strain gim4, hits give low values 0.994 | locus YEL037C, strain rad23, hits give low values 0.984 | locus YEL061C, strain CIN8 (second series), hits give low values 0.99 | locus YEL061C, strain CIN8, hits give low values 1.01 | locus YER015W, strain faa2, hits give low values 0.975 | locus YER016W, strain bim1, hits give low values 0.99 | locus YER110C, hits give low values 1.03 | locus YER111C, strain swi4, hits give low values 0.984 | locus YER155C, strain BEM2 (second series), hits give low values 1.01 | locus YER155C, strain BEM2, hits give low values 1.01 | locus YER167W, strain BCK2, hits give low values 1.01 | locus YFR010W, strain ubp6, hits give low values 0.988 | locus YGL078C, strain dbp3, hits give low values 1.02 | locus YGL086W, strain mad1, hits give low values 0.997 | locus YGL167C, strain pmr1, hits give low values 0.982 | locus YGL173C, strain kem1, hits give low values 0.985 | locus YGL227W, strain vid30, hits give low values 0.997 | locus YGL240W, strain doc1, hits give low values 1 | locus YGL248W, strain PDE1, hits give low values 1.02 | locus YGL253W, strain hxk2, hits give low values 0.993 | locus YGR078C, strain PAC10, hits give low values 1.01 | locus YGR135W, strain pre9, hits give low values 1.02 | locus YGR252W, strain gcn5, hits give low values 1.02 | locus YHR013C, strain ard1, hits give low values 0.967 | locus YHR027C, strain rpn1, hits give low values 1 | locus YHR030C, strain SLT2, hits give low values 1 and 1.01 | locus YHR079C, strain IRE1 (second series), hits give low values 1.03 | locus YHR079C, strain IRE1, hits give low values 1 | locus YHR094C, strain hxt1, hits give low values 1.02 | locus YHR129C, strain ARP1, hits give low values 1.01 | locus YHR142W, strain chs7, hits give low values 0.986 | locus YHR200W, strain rpn10, hits give low values 1.02 | locus YIL066C, strain RNR3, hits give low values 1.01 | locus YIL073C, strain SPO22, hits give low values 1.08 | locus YIL125W, strain kgd1, hits give low values 1.01 | locus YIR030C, strain dcg1, hits give low values 1.02 | locus YJL092W, strain hpr5, hits give low values 0.991 | locus YJL095W, strain BCK1 (second series), hits give low values 0.994 | locus YJL095W, strain BCK1, hits give low values 1.01 and 1.03 | locus YJL115W, strain asf1, hits give low values 0.976 | locus YJL129C, strain trk1, hits give low values 0.971 | locus YJL134W, strain LCB3, hits give low values 1 | locus YJL154C, strain vps35, hits give low values 0.992 | locus YJL164C, strain tpk1, hits give low values 0.987 | locus YJL166W, strain qcr8, hits give low values 0.994 | locus YJL168C, strain set2, hits give low values 1.01 | locus YJL187C, strain SWE1 (second series), hits give low values 1.01 | locus YJL187C, strain SWE1, hits give low values 0.991
